Experiment in all cases: protein-binding microarray (PBM); PBM: ~300 nM protein, 6 mM HEPES pH 7.8, 80 mM KCl, 0.5 mM EDTA, 0.5 mM EGTA, 6% glycerol, 35 ng/ul poly-dIdC, 1% milk, 1 h, room temperature; Ap Aiptasia and Nv Nematostella (sea anemones) / Co Capsaspora / Aq Amphimedon (sponge) / Dm Drosophila / Hu human; RHD is the Rel homology domain; high values mean tight binding
Details in all cases: dsDNA, one strand shown

One experiment deals with T1, GST-Ap-NF-kB RHD (Exaiptasia pallida (Aiptasia), UniProt A0A913YAJ5 2-422).
T1 sequence: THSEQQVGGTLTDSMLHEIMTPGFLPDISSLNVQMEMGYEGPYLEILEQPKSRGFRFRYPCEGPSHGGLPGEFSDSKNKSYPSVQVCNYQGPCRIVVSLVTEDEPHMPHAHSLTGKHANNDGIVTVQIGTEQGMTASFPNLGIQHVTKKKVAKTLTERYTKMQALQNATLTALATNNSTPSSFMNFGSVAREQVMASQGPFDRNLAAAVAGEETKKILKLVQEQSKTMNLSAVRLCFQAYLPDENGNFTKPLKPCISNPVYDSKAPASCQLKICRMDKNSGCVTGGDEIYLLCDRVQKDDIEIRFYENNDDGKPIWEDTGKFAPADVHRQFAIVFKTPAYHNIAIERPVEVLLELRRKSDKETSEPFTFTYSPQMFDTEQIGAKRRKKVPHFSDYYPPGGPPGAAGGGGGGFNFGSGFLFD

Experiment [1] concerns the target T2, GST-Nv-NF-kB (Cys allele) (Nematostella vectensis, UniProt E5G601 2-411).
T2 sequence: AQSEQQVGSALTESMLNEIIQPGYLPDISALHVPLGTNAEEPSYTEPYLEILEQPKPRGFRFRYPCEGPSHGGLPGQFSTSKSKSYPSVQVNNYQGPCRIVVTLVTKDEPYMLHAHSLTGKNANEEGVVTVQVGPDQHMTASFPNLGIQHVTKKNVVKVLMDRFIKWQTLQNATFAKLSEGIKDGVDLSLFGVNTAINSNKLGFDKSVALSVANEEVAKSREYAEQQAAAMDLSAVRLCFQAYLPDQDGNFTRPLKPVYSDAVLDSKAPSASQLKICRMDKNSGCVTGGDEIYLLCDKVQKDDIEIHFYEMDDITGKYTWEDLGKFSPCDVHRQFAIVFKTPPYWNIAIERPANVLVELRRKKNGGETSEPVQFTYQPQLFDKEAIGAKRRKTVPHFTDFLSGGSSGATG

Experiment [2] concerns the target T3, GST-Nv-NF-kB (Ser allele) (Nematostella vectensis, UniProt A7UNT2 2-411).
T3 sequence: T2 sequence with Q21R, C66S, S207N, E215Q, V217A, E225K, A268E, D399E

The target of a further experiment is T4, GST-Co-NF-kB (Capsaspora owczarzaki, UniProt F1ARL5 200-546).
T4 sequence: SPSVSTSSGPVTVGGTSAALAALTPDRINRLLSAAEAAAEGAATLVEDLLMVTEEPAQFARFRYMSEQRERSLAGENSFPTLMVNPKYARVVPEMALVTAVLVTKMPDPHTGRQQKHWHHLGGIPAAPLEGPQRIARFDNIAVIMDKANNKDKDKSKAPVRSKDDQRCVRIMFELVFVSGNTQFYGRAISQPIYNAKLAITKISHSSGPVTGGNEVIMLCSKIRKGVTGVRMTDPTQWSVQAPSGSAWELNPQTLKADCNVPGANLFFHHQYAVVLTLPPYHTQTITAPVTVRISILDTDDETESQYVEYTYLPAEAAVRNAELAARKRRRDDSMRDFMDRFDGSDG

The target in a further experiment is T5, GST-Dm-Relish (Drosophila melanogaster, UniProt Q94527 99-473).
T5 sequence: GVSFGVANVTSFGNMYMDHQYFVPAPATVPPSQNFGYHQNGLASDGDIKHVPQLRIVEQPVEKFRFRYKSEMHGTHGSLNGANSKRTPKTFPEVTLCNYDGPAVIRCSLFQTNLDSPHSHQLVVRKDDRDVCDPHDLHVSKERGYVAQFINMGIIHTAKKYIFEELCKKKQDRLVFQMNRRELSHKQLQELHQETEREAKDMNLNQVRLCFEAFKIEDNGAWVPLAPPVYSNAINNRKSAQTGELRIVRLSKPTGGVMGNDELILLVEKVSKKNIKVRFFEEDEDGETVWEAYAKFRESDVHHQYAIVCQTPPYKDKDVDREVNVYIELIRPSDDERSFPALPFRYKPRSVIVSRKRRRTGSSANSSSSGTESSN

For another experiment, the target named is T6, GST-Aq-NF-kB (Amphimedon queenslandica, UniProt A9Y5G7 2-389).
T6 sequence: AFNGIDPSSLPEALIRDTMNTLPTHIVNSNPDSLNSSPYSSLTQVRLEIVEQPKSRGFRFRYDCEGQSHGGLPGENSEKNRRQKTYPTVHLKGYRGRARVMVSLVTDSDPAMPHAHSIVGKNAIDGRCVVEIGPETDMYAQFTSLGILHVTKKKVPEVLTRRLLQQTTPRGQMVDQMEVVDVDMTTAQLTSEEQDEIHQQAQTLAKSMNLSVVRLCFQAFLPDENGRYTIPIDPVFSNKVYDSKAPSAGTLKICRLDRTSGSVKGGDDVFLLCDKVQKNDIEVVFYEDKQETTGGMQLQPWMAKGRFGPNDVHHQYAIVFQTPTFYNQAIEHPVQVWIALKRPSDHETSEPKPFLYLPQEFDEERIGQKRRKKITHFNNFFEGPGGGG

A further experiment concerns the target GST-Hu-p50 (Homo sapiens, UniProt P19838 7-356).

Changes are numbered by the printed parent chain.

Sequence of GST-Hu-p50 (P19838 7-356): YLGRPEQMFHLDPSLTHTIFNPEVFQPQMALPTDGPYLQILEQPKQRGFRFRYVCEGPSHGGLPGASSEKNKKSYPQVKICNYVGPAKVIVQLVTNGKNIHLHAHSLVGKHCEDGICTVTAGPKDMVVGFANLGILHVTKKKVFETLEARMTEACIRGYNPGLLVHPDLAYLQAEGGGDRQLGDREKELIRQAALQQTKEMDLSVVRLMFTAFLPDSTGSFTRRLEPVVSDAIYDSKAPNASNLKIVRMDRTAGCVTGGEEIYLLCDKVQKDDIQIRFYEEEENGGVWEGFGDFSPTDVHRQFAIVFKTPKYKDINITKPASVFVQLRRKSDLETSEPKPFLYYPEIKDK

Regarding “CCGATTAACATCAGAAGATCCCCTGATGTTAATCGGGTCTTGATTCGCTTGACGCTGCTG”, the binding signal turned out to be 7.16 z-score with GST-Ap-NF-kB RHD; 6.92 z-score in experiment [1]; 6.96 z-score in experiment [2]; 2.91 z-score in the experiment with GST-Co-NF-kB; 7.44 z-score with GST-Dm-Relish; 6.44 z-score in the experiment with GST-Aq-NF-kB. This sequence displayed a binding signal in the experiment with GST-Hu-p50 of 5.61 z-score.

“CCGATTAACATCACCCGGGAAACTGATGTTAATCGGGTCTTGATTCGCTTGACGCTGCTG”: the binding signal came out at 2.48 z-score with GST-Ap-NF-kB RHD; 2.39 z-score in experiment [1]; 3.08 z-score in experiment [2]; 4.78 z-score with GST-Co-NF-kB; 1.11 z-score with GST-Dm-Relish; 2.32 z-score with GST-Aq-NF-kB. This sequence also yielded a binding signal with GST-Hu-p50 of 1.81 z-score.

With “CCGATTAACATCAGGGCAACCCCTGATGTTAATCGGGTCTTGATTCGCTTGACGCTGCTG”, the binding signal was determined as 3.77 z-score with GST-Ap-NF-kB RHD; 2.55 z-score in experiment [1]; 1.13 z-score in experiment [2]; 1.28 z-score with GST-Co-NF-kB; 4.15 z-score with GST-Dm-Relish; 5.95 z-score with GST-Aq-NF-kB. For the same sequence, the binding signal with GST-Hu-p50 was 3.08 z-score.

In the case of “CCGATTAACATCAGACTTCCCCCTGATGTTAATCGGGTCTTGATTCGCTTGACGCTGCTG”, the binding signal came to 7.28 z-score with GST-Ap-NF-kB RHD; 7.38 z-score in experiment [1]; 7.81 z-score in experiment [2]; 7.84 z-score with GST-Co-NF-kB; 7.18 z-score with GST-Dm-Relish; 6.8 z-score with GST-Aq-NF-kB. Also, the binding signal in the experiment with GST-Hu-p50 turned out to be 6.2 z-score.

With “CCGATTAACATCAGGATTTACCCTGATGTTAATCGGGTCTTGATTCGCTTGACGCTGCTG”, the binding signal turned out to be 3.04 z-score with GST-Ap-NF-kB RHD; 4.29 z-score in experiment [1]; 3.54 z-score in experiment [2]; 1.85 z-score in the experiment with GST-Co-NF-kB; 5.15 z-score with GST-Dm-Relish; 6.67 z-score in the experiment with GST-Aq-NF-kB. In the experiment with GST-Hu-p50, this sequence displayed a binding signal of 3.39 z-score.

With “CCGATTAACATCAGGGGGAAAACTGATGTTAATCGGGTCTTGATTCGCTTGACGCTGCTG”, the binding signal in the experiment with GST-Ap-NF-kB RHD came out at 8.4 z-score; in experiment [1], 8.08 z-score; in experiment [2], 9.8 z-score; with GST-Co-NF-kB, 11.7 z-score; in the experiment with GST-Dm-Relish it was 7.59 z-score; with GST-Aq-NF-kB, 7.21 z-score. In the experiment with GST-Hu-p50, this sequence displayed a binding signal of 7.47 z-score.

“CCGATTAACATCAATCACCCCCCTGATGTTAATCGGGTCTTGATTCGCTTGACGCTGCTG”: the binding signal with GST-Ap-NF-kB RHD was determined as 4.05 z-score; in experiment [1], 4.27 z-score; in experiment [2] it was 4.76 z-score; with GST-Co-NF-kB, 4.97 z-score; in the experiment with GST-Dm-Relish, 4.64 z-score; with GST-Aq-NF-kB, 5.36 z-score. In the experiment with GST-Hu-p50, this sequence gave a binding signal of 4.4 z-score.

As to “CCGATTAACATCAAACATTCCCTTGATGTTAATCGGGTCTTGATTCGCTTGACGCTGCTG”, the binding signal with GST-Ap-NF-kB RHD is 2.36 z-score; in experiment [1], 4.96 z-score; in experiment [2], 4.25 z-score; with GST-Co-NF-kB, 1.95 z-score; with GST-Dm-Relish it was 2.37 z-score; with GST-Aq-NF-kB, 5.41 z-score. The same sequence returned a binding signal in the experiment with GST-Hu-p50 of 3.27 z-score.

As for “CCGATTAACATCAAATTCCCCCCTGATGTTAATCGGGTCTTGATTCGCTTGACGCTGCTG”, the binding signal came out at 8.5 z-score with GST-Ap-NF-kB RHD; 8.77 z-score in experiment [1]; 8.88 z-score in experiment [2]; 10.1 z-score with GST-Co-NF-kB; 8.4 z-score with GST-Dm-Relish; 7.65 z-score with GST-Aq-NF-kB. In the experiment with GST-Hu-p50, the binding signal is 6.85 z-score.

“CCGATTAACATCAGGGGTACCCCTGATGTTAATCGGGTCTTGATTCGCTTGACGCTGCTG”: the binding signal in the experiment with GST-Ap-NF-kB RHD is 7.75 z-score; in experiment [1] it was 3.69 z-score; in experiment [2], 2.78 z-score; in the experiment with GST-Co-NF-kB, 6.06 z-score; in the experiment with GST-Dm-Relish, 5.81 z-score; with GST-Aq-NF-kB, 6.3 z-score. This sequence also gave a binding signal in the experiment with GST-Hu-p50 of 3.73 z-score.

As for “CCGATTAACATCAAAAATCCCGGTGATGTTAATCGGGTCTTGATTCGCTTGACGCTGCTG”, the binding signal with GST-Ap-NF-kB RHD was determined as 4.77 z-score; in experiment [1], 4.4 z-score; in experiment [2] it was 4.06 z-score; in the experiment with GST-Co-NF-kB, 2.98 z-score; with GST-Dm-Relish it was 8.52 z-score; with GST-Aq-NF-kB, 5.12 z-score. This sequence showed a binding signal with GST-Hu-p50 of 3.94 z-score.

The values are drawn from PMC5700166.
